{"source": "the supplement of paper PMC8728848", "binders": {"B1": {"name": "MRCL (Homo sapiens), NP_872425.1 (protein)", "chain": "ATKVHFPFHTCDLRIDGDCFMVSSEADTYYRARMKCQRKGGVLAQIKSQKVQDILAFYLGRLETTNEVTDSDFETRNFWIGLTYKTAKDSFRWATGEHQAFTSFAFGQPDNHGLVWLSAAMGFGNCVELQASAAFNWNNQRCKTRNRYICQFAQEHISRWGPGS"}}, "assay_in_all_cases": "glycan array binding signal (z-score within array); higher = stronger binding", "details_in_all_cases": "glycan notation: IUPAC condensed, linker removed", "key": {"[1]": {"target": "Fuc(a1-2)Gal(b1-3)GlcNAc(b1-2)Man(a1-3)[Fuc(a1-2)Gal(b1-3)GlcNAc(b1-2)Man(a1-6)]Man(b1-4)GlcNAc(b1-4)GlcNAc", "method_in_brief": "(§1)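 The binding signal is a Z-score computed within each array. Data were drawn from 3228 arrays in the Consortium for Functional Glycomics database, restricted to those with a known protein sequence. Scores were averaged over arrays of the same protein sequence at different concentrations or buffers, and over linkers, and negative values can be taken as non-binding.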"}, "[2]": {"target": "Fuc(a1-2)Gal(b1-3)[Fuc(a1-4)]GlcNAc(b1-2)Man(a1-3)[Fuc(a1-2)Gal(b1-3)[Fuc(a1-4)]GlcNAc(b1-2)Man(a1-6)]Man(b1-4)GlcNAc(b1-4)GlcNAc", "method_in_brief": "as §1"}, "[3]": {"target": "Fuc(a1-2)[Gal(a1-3)]Gal(b1-4)Glc", "method_in_brief": "as §1"}, "[4]": {"target": "Fuc(a1-2)[Gal(a1-4)]Gal(b1-4)GlcNAc", "method_in_brief": "as §1"}, "[5]": {"target": "Fuc(a1-2)[GalNAc(a1-4)]Gal(b1-4)GlcNAc", "method_in_brief": "as §1"}, "[6]": {"target": "Fuc(a1-3)[Gal(b1-4)]GlcNAc(b1-4)Gal(b1-4)[Fuc(a1-3)]GlcNAc", "method_in_brief": "as §1"}, "[7]": {"target": "Gal(a1-3)[Gal(a1-4)]Gal(b1-4)GlcNAc", "method_in_brief": "as §1"}, "Gal(b1-2)Gal": {"target": "Gal(b1-2)Gal", "method_in_brief": "as §1"}, "[8]": {"target": "Gal(b1-4)GlcNAc(b1-2)Man(a1-3)[Gal(b1-4)GlcNAc(b1-2)Man(a1-6)]Man(b1-4)GlcNAc(b1-4)GlcNAc", "method_in_brief": "as §1"}, "[9]": {"target": "Gal(b1-4)GlcNAc(b1-3)Gal(b1-4)GlcNAc(b1-3)Gal(b1-4)GlcNAc", "method_in_brief": "as §1"}, "[10]": {"target": "Gal(b1-4)GlcNAc(b1-3)[GlcNAc(b1-6)]Gal(b1-4)GlcNAc", "method_in_brief": "as §1"}, "[11]": {"target": "Gal3S(b1-3)[Fuc(a1-4)]GlcNAc", "method_in_brief": "as §1"}, "Gal3S6S(b1-4)GlcNAc6S": {"target": "Gal3S6S(b1-4)GlcNAc6S", "method_in_brief": "as §1"}, "GalNAc(a1-3)GalNAc": {"target": "GalNAc(a1-3)GalNAc", "method_in_brief": "as §1"}, "GalNAc(b1-3)GalNAc": {"target": "GalNAc(b1-3)GalNAc", "method_in_brief": "as §1"}, "Glc(a1-6)Glc(a1-6)Glc": {"target": "Glc(a1-6)Glc(a1-6)Glc", "method_in_brief": "as §1"}, "Glc(b1-6)Glc": {"target": "Glc(b1-6)Glc", "method_in_brief": "as §1"}, "GlcA(b1-6)Gal": {"target": "GlcA(b1-6)Gal", "method_in_brief": "as §1"}, "[12]": {"target": "GlcNAc(a1-4)Gal(b1-4)GlcNAc(b1-3)Gal(b1-4)GlcNAc(b1-3)Gal(b1-4)GlcNAc", "method_in_brief": "as §1"}, "[13]": {"target": "GlcNAc(a1-4)Gal(b1-4)GlcNAc(b1-3)Gal(b1-4)[Fuc(a1-3)]GlcNAc(b1-3)Gal(b1-4)[Fuc(a1-3)]GlcNAc", "method_in_brief": "as §1"}, "[14]": {"target": "GlcNAc(a1-6)Gal(b1-4)GlcNAc", "method_in_brief": "as §1"}, "[15]": {"target": "GlcNAc(b1-4)[GlcNAc(b1-6)]GalNAc", "method_in_brief": "as §1"}, "Man(a1-6)Man": {"target": "Man(a1-6)Man", "method_in_brief": "as §1"}, "[16]": {"target": "Neu5Ac(a2-3)Gal(b1-3)GlcNAc(b1-3)Gal(b1-3)GlcNAc", "method_in_brief": "as §1"}, "[17]": {"target": "Neu5Ac(a2-3)Gal(b1-3)GlcNAc6S", "method_in_brief": "as §1"}, "[18]": {"target": "Neu5Ac(a2-3)Gal(b1-4)[Fuc(a1-3)]GlcNAc(b1-3)Gal(b1-4)GlcNAc", "method_in_brief": "as §1"}, "[19]": {"target": "Neu5Ac(a2-3)Gal(b1-4)[Fuc(a1-3)]GlcNAc(b1-6)[Gal(b1-3)]GalNAc", "method_in_brief": "as §1"}, "[20]": {"target": "Neu5Ac(a2-3)Gal6S(b1-4)[Fuc(a1-3)]GlcNAc", "method_in_brief": "as §1"}, "Neu5Ac(a2-3)GalNAc": {"target": "Neu5Ac(a2-3)GalNAc", "method_in_brief": "as §1"}, "[21]": {"target": "Neu5Ac(a2-6)Gal(b1-4)GlcNAc(b1-3)Gal(b1-4)GlcNAc(b1-3)Gal(b1-4)GlcNAc", "method_in_brief": "as §1"}, "Neu5Ac(a2-8)Neu5Ac": {"target": "Neu5Ac(a2-8)Neu5Ac", "method_in_brief": "as §1"}, "Neu5Ac(b2-6)GalNAc": {"target": "Neu5Ac(b2-6)GalNAc", "method_in_brief": "as §1"}}, "note": "Many of the other results were omitted from the sample, so the strongest signals are more common in it than they were."}
{"binder": "B1", "values": [{"measurement": "glycan array binding signal (z-score)", "setting": "[1]", "value": 3.42}, {"measurement": "glycan array binding signal (z-score)", "setting": "[2]", "value": 0.034}, {"measurement": "glycan array binding signal (z-score)", "setting": "[3]", "value": 2.33}, {"measurement": "glycan array binding signal (z-score)", "setting": "[4]", "value": -0.456}, {"measurement": "glycan array binding signal (z-score)", "setting": "[5]", "value": 3.1}, {"measurement": "glycan array binding signal (z-score)", "setting": "[6]", "value": -0.365}, {"measurement": "glycan array binding signal (z-score)", "setting": "[7]", "value": 0.889}, {"measurement": "glycan array binding signal (z-score)", "setting": "Gal(b1-2)Gal", "value": -0.726}, {"measurement": "glycan array binding signal (z-score)", "setting": "[8]", "value": -0.358}, {"measurement": "glycan array binding signal (z-score)", "setting": "[9]", "value": 4.88}, {"measurement": "glycan array binding signal (z-score)", "setting": "[10]", "value": 4.12}, {"measurement": "glycan array binding signal (z-score)", "setting": "[11]", "value": -0.239}, {"measurement": "glycan array binding signal (z-score)", "setting": "Gal3S6S(b1-4)GlcNAc6S", "value": 0.67}, {"measurement": "glycan array binding signal (z-score)", "setting": "GalNAc(a1-3)GalNAc", "value": -0.581}, {"measurement": "glycan array binding signal (z-score)", "setting": "GalNAc(b1-3)GalNAc", "value": -0.074}, {"measurement": "glycan array binding signal (z-score)", "setting": "Glc(a1-6)Glc(a1-6)Glc", "value": -0.679}, {"measurement": "glycan array binding signal (z-score)", "setting": "Glc(b1-6)Glc", "value": -0.712}, {"measurement": "glycan array binding signal (z-score)", "setting": "GlcA(b1-6)Gal", "value": 0.237}, {"measurement": "glycan array binding signal (z-score)", "setting": "[12]", "value": 1.88}, {"measurement": "glycan array binding signal (z-score)", "setting": "[13]", "value": 1.11}, {"measurement": "glycan array binding signal (z-score)", "setting": "[14]", "value": 5.62}, {"measurement": "glycan array binding signal (z-score)", "setting": "[15]", "value": -0.523}, {"measurement": "glycan array binding signal (z-score)", "setting": "Man(a1-6)Man", "value": 0.948}, {"measurement": "glycan array binding signal (z-score)", "setting": "[16]", "value": -0.295}, {"measurement": "glycan array binding signal (z-score)", "setting": "[17]", "value": -0.562}, {"measurement": "glycan array binding signal (z-score)", "setting": "[18]", "value": -0.637}, {"measurement": "glycan array binding signal (z-score)", "setting": "[19]", "value": -0.645}, {"measurement": "glycan array binding signal (z-score)", "setting": "[20]", "value": -0.64}, {"measurement": "glycan array binding signal (z-score)", "setting": "Neu5Ac(a2-3)GalNAc", "value": -0.424}, {"measurement": "glycan array binding signal (z-score)", "setting": "[21]", "value": -0.367}, {"measurement": "glycan array binding signal (z-score)", "setting": "Neu5Ac(a2-8)Neu5Ac", "value": -0.294}, {"measurement": "glycan array binding signal (z-score)", "setting": "Neu5Ac(b2-6)GalNAc", "value": 5.61}]}
